# Laboratory results: ChEMBL document CHEMBL3988442, “University of Dundee, Small-Polar-MMV Screening Library” (2021)
# The campaign covered roughly 69,000 compounds. About 1,000 (1.4%) showed an effect of 50% or more. The entries come from a sample that favours strong results as a whole.
# Tested on: Leishmania donovani
# Assay: Leishmania intramacrophage assay
# Format: functional, organism-based
# Design: scale not given: in the data most compounds retested in dose-response had high values
smiles,measurement,setting,value
Cc1ccc(CN(C)C(=O)NCC(C)(C)CCS(C)(=O)=O)s1,Percent Effect,"30.3 µM, […]",20%
CCCNCc1ccc(OCc2ccc3c(c2)OCCO3)cc1.Cl,Percent Effect,"30.3 µM, […]",67.66%
CCNCc1ccc(OCc2ccc3c(c2)OCCO3)cc1.Cl,Percent Effect,"30.3 µM, […]",21.82%
CNCc1ccc(OCc2ccc3c(c2)OCCO3)cc1.Cl,Percent Effect,"30.3 µM, […]",22.52%
CN1CCC(c2nnc3ccc(C(=O)NC4CCCC4)cn23)C1.O=C(O)C(F)(F)F (centres undefined),Percent Effect,"30.3 µM, […]",23.32%
O=C(CN1CCCC1c1nc2cc(F)ccc2[nH]1)NCc1ccccn1 (centres undefined),Percent Effect,"30.3 µM, […]",34.7%
Fc1ccc2[nH]c(C3CCCN3CCc3ccccn3)nc2c1 (centres undefined),Percent Effect,"30 µM, 30.03 µM",50.9%
Fc1ccc2[nH]c(C3CCCN3CCCn3cccn3)nc2c1 (centres undefined),Percent Effect,"30.3 µM, […]",2.015%
Cc1ccc(C(=O)N2C[C@@H]3COC[C@]3(COc3cccnc3)C2)cn1,Percent Effect,"30 µM, 30.03 µM",15.47%
CC1CN(CC(=O)Nc2cccnc2)CCN1c1nccs1 (centres undefined),Percent Effect,"30 µM, 30.03 µM",19.22%
CC1CN(CC(=O)Nc2nncs2)CCN1c1nccs1 (centres undefined),Percent Effect,"30 µM, 30.03 µM",5.617%
CC1CN(CC(=O)Nc2ccncc2)CCN1c1nccs1 (centres undefined),Percent Effect,30 µM,51.62%
Cc1nc(CN(C)Cc2csc(-c3cccs3)n2)co1,Percent Effect,"30.3 µM, […]",17.38%
CN(Cc1csc(-c2cccs2)n1)Cc1ncccc1C(=O)O,Percent Effect,"30.3 µM, […]",21.95%
CN(Cc1csc(-c2cccs2)n1)Cc1cccnc1N,Percent Effect,"30.3 µM, […]",54.27%
Cc1cc(C)nc(N2CCC(c3cccc(CCC(=O)O)n3)CC2)n1,Percent Effect,"30.3 µM, […]",-9.293%
COc1ccc(CN2CCc3ncnc(C4CCOC4)c3CC2)cc1.O=C(O)C(F)(F)F (centres undefined),Percent Effect,"30 µM, 30.03 µM",20.96%
CCOCc1ccccc1NC(=O)NC1CCN(C2CCCC2)C1 (centres undefined),Percent Effect,"30.3 µM, […]",-2.945%
CN(C)c1ncc(CN2CCOC(C(=O)Nc3ccccc3)C2)cn1 (centres undefined),Percent Effect,"30 µM, 30.03 µM",-7.564%
Cc1cc(C)c(CNC(=O)N2CCCC2c2cccn2C)c(=O)[nH]1 (centres undefined),Percent Effect,"30 µM, 30.03 µM",13.7%
CSCC[C@@H](CO)NC(=O)c1ccc2nc(NS(C)(=O)=O)sc2c1,Percent Effect,"30.3 µM, […]",-13.25%
CC(CO)NC(=O)c1ccc2[nH]/c(=N\S(C)(=O)=O)sc2c1 (centres undefined),Percent Effect,"30.3 µM, […]",-35.22%
C[C@@H](CO)NC(=O)c1ccc2nc(NS(C)(=O)=O)sc2c1,Percent Effect,"30.3 µM, […]",55.63%
CC(C)c1nn(C)c(N(C)C)c1CNC1CCCOc2ccccc21 (centres undefined),Percent Effect,"30.3 µM, […]",11.28%
Cc1c(C(=O)N2CCOCC2)n(C)c2ccc(Cl)cc12.Cl,Percent Effect,"30.3 µM, […]",19.33%
Cc1c(C(=O)N2CCC(N3CCCCC3)CC2)n(C)c2ccc(Cl)cc12,Percent Effect,"30.3 µM, […]",83.29%
Cc1c(C(=O)N2CCN(C)CC2)n(C)c2ccc(Cl)cc12,Percent Effect,"30.3 µM, […]",11.88%
c1ccc(CN2CCC(CCNc3ncnc4c3CCNCC4)C2)cc1 (centres undefined),Percent Effect,"30.3 µM, […]",-39.7%
COC(=O)NCC(=O)N(C)CC1Cc2ccccc2CN1C (centres undefined),Percent Effect,"30.3 µM, […]",52.66%
O=C(O)C(F)(F)F.O=C(c1cscn1)N1CCCC2(CCN2Cc2cccc(F)c2)C1 (centres undefined),Percent Effect,"30.3 µM, […]",40.36%
Cc1[nH]c2ccccc2c1CCNc1ncnc2c1CCNCC2,Percent Effect,"30.3 µM, […]",16.03%
CN1[C@H]2CC[C@@H]1CN(C(=O)c1ccc(-c3ccccc3)[nH]1)CC2,Percent Effect,"30.3 µM, […]",78.84%
O=C(O)C(F)(F)F.O=C(c1cocn1)N1C[C@H]2CCC[C@@]2(COc2ccccn2)C1,Percent Effect,"30.3 µM, […]",20.04%
Cc1n[nH]c(SCCNC2CCN(c3nc4ccccc4s3)CC2)n1,Percent Effect,"30.3 µM, […]",6.253%
CC(NCc1ccc(OCC(N)=O)cc1)c1ccc2c(c1)CCCC2 (centres undefined),Percent Effect,"30.3 µM, […]",72.53%
Cc1ccc(O)c(CNC2CCc3nc(C(C)C)nn3C2)n1 (centres undefined),Percent Effect,"30 µM, 30.03 µM",0.7212%
Cc1nc(C(C)Nc2ncnc3c2CCNCC3)c(C)s1 (centres undefined),Percent Effect,"30.3 µM, […]",9.224%
CCOc1cc(-c2cc(=O)n3c(n2)CCCCC3)ccc1O,Percent Effect,"30.3 µM, […]",-28.99%
CCOc1cc(C(=O)N2CCN(CC)CC2)cc2occc12,Percent Effect,"30.3 µM, […]",-20.1%
c1ccc(Cn2cc(CNc3ncnc4c3CCNCC4)cn2)cc1,Percent Effect,"30.3 µM, […]",13.57%
CS(=O)(=O)CCNC(=O)N1CC2(CCCC2)c2ccccc21,Percent Effect,"30.3 µM, […]",0.5956%
CNc1cncc(C2CCCN2C(=O)CCn2ccnc2)n1 (centres undefined),Percent Effect,"30.3 µM, […]",1.152%
CCOC(=O)c1ccccc1NC(=O)CN(C)Cc1ccccc1Cl.O=C(O)C(=O)O,Percent Effect,"30.3 µM, […]",23.74%
OC(CNc1ncnc2c1CCNCC2)C(F)(F)F (centres undefined),Percent Effect,"30.3 µM, […]",26.97%
Cc1ccsc1CN(c1nc(CCN)nc2ccccc12)C1CC1,Percent Effect,"30.3 µM, […]",40.33%
Cc1noc(C)c1-c1cncc(C2CCCN2Cc2cn(C)cn2)n1 (centres undefined),Percent Effect,"30.3 µM, […]",19.34%
Cc1nc(C)n(CCNC2CCN(c3ncnc4c(C)csc34)CC2)n1,Percent Effect,"30.3 µM, […]",-18.48%
CN(C)CC1(O)CCCN(c2nc(-c3ccccc3)no2)CC1 (centres undefined),Percent Effect,"30.3 µM, […]",31.64%
c1ccc(Oc2cccc(OC34CCCN(CC3)C4)c2)cc1 (centres undefined),Percent Effect,"30.3 µM, […]",65.6%
CCC(=O)c1ccccc1NN1c2ccccc2C(=O)C1(C)OC (centres undefined),Percent Effect,"30.3 µM, […]",62.96%
CC(C)N(C)C(=O)C1CSCN1S(=O)(=O)c1ccccc1F (centres undefined),Percent Effect,"30.3 µM, […]",51.74%
Cc1cc(Nc2ccccn2)nc(C2CCCN(CCO)C2)n1.O=CO (centres undefined),Percent Effect,"30.3 µM, […]",32.66%
Cc1cc(C)c2ncc(C#N)c(NC3CCN(CC(N)=O)CC3)c2c1,Percent Effect,"30.3 µM, […]",5.1%
CN1CCCN(C(=O)c2csc(-c3ccc(C(F)(F)F)cc3)n2)CC1,Percent Effect,"30.3 µM, […]",-34.88%
CCc1nc(C2CCCN2CCC(=O)N2CCc3ccccc32)no1 (centres undefined),Percent Effect,30 µM,-5.363%
Cc1cc(C(=O)Nc2nnn[nH]2)ccc1I,Percent Effect,"30.3 µM, […]",2.496%
O=C(O)C(F)(F)F.O=C(O)C(F)(F)F.O=C(O)C(F)(F)F.c1cncc(COCc2cncc3c2CCN(Cc2ccoc2)C3)c1,Percent Effect,"30.3 µM, […]",3.293%
Cc1nc(N2CCCC2)nc2c1CCN(C(=O)N1CCCC1)CC2,Percent Effect,"30.3 µM, […]",-2.559%
Cc1nc(N2CCCC2)nc2c1CCN(C(=O)c1ccoc1C)CC2,Percent Effect,"30.3 µM, […]",54.38%
Cc1cc(C(=O)N2CCc3nc(N4CCCC4)nc(C)c3CC2)c(C)o1,Percent Effect,"30.3 µM, […]",44.41%
CCn1ccc(C(=O)N2CCCC2(C)c2nc(C)cc(N(C)C)n2)n1 (centres undefined),Percent Effect,"30.3 µM, […]",26.06%
CC(C)CNC(=O)C(C)N1CCN(C2CCN(C(C)C)CC2)CC1 (centres undefined),Percent Effect,"30.3 µM, […]",19.26%
CCN(CC)C(=O)CN1CCC(c2nc(C)c3c(n2)N(C)CCC3)CC1,Percent Effect,"30.3 µM, […]",-13.08%
CCC(=O)N1CCC(c2nc(C)c3c(n2)N(C)CCC3)CC1,Percent Effect,"30.3 µM, […]",31.8%
CCN(CC)C(=O)CN1CCCC(c2nc(C)c3c(n2)N(C)CCC3)C1 (centres undefined),Percent Effect,"30.3 µM, […]",94.66%
CS(=O)(=O)NC1CCCN(C(=O)Nc2cccnc2)C1 (centres undefined),Percent Effect,30 µM,-4.572%
CS(=O)(=O)NC1CCCN(C(=O)Nc2cccnc2N2CCCC2)C1 (centres undefined),Percent Effect,"30.3 µM, […]",64.13%
CS(=O)(=O)NCC1CCCN(C(=O)Nc2cccnc2N2CCCC2)C1 (centres undefined),Percent Effect,"30 µM, 30.03 µM",4.026%
CCOCc1cncc2c1CCN(C(=O)c1cscn1)C2.O=C(O)C(F)(F)F,Percent Effect,"30.3 µM, […]",5.62%
Cc1ccc(C(=O)NC2CCN(S(C)(=O)=O)CC2)c(=O)[nH]1,Percent Effect,"30.3 µM, […]",59.71%
Cc1ccc(C(=O)NC2CCCN(S(C)(=O)=O)C2)c(=O)[nH]1 (centres undefined),Percent Effect,"30.3 µM, […]",4.219%
Cc1ccc(C(=O)NC2CCN(C(C)C)C2)c(=O)[nH]1 (centres undefined),Percent Effect,"30.3 µM, […]",39.11%
CNC(=O)C1CN(c2cc(C)ncn2)CCN1Cc1ccccc1 (centres undefined),Percent Effect,"30.3 µM, […]",-5.457%
CCOC(=O)N1CCN(C(=O)c2cc(-c3ccc(C)cc3)on2)CC1,Percent Effect,"30.3 µM, […]",67.95%
CCOC(=O)N1CCN(C(=O)c2cc(-c3ccccc3F)on2)CC1,Percent Effect,"30.3 µM, […]",-28.98%
CCOC(=O)N1CCN(C(=O)c2cc(-c3ccc(Cl)cc3Cl)on2)CC1,Percent Effect,"30.3 µM, […]",18.25%
Cn1cc(C(=O)N2CC[C@@H]3[C@@H]2CCN3c2ncc(F)cn2)cn1.O=C(O)C(F)(F)F,Percent Effect,"30.3 µM, […]",4.387%
Cc1ccsc1CNC(=O)c1ccc(N2CCOC2=O)cc1,Percent Effect,"30.3 µM, […]",-0.1452%
COc1cccc(COC(C)C(=O)N(C)Cc2nnc3n2CCC3)c1 (centres undefined),Percent Effect,"30.3 µM, […]",-15.17%
Cc1cc(C(=O)NC(COCC(C)C)c2ccco2)no1 (centres undefined),Percent Effect,"30.3 µM, […]",10.39%
CCNc1ncc(CN(CCN(C)C)Cc2ccc(C)s2)cn1,Percent Effect,"30.3 µM, […]",7.089%
CCc1ccc(CN(CCN(C)C)Cc2ccc(C)s2)nc1,Percent Effect,"30.3 µM, […]",60.62%
COc1ncc(CN(CCN(C)C)Cc2ccc(C)s2)cn1,Percent Effect,"30.3 µM, […]",1.942%
CN(C)C(=O)COCC1CN(Cc2ccoc2)Cc2ncn(C)c21.O=C(O)C(F)(F)F.O=C(O)C(F)(F)F (centres undefined),Percent Effect,"30.3 µM, […]",13.81%
O=C(NCC(F)(F)C(F)F)c1ccncc1,Percent Effect,"30.3 µM, […]",-13.6%
O=C(NCC(F)(F)F)c1ccncc1,Percent Effect,"30.3 µM, […]",80.67%
O=C(NCC(F)(F)C(F)F)c1cccnc1,Percent Effect,"30.3 µM, […]",3.821%
CCC(C)N(Cc1cccnc1)Cc1ccc2c(c1)OCCO2 (centres undefined),Percent Effect,"30.3 µM, […]",27.15%
CCC(C)N(Cc1cccnc1)Cc1cc2c(cc1OC)OCO2 (centres undefined),Percent Effect,"30.3 µM, […]",16.2%
CCC(C)N(Cc1cccnc1)Cc1cc2c(cc1Cl)OCO2 (centres undefined),Percent Effect,"30.3 µM, […]",69.06%
CC(C)CN1C(=O)CC(N2CCN(c3ccc(F)cc3)CC2)C1=O (centres undefined),Percent Effect,"30.3 µM, […]",-25.93%
CC(C)NC(=O)c1nc(Cn2c(C(F)(F)F)nc3ccccc32)no1,Percent Effect,"30.3 µM, […]",55.95%
CC(C)NC(=O)c1nc(Cn2c(C(F)F)nc3ccccc32)no1,Percent Effect,"30.3 µM, […]",-22.55%
O=C(NC1CC1)c1nc(Cn2c(C(F)F)nc3ccccc32)no1,Percent Effect,"30.3 µM, […]",-15.36%
CCc1nnc2n1CCN(CC(O)c1ccc3c(c1)OCCO3)C2 (centres undefined),Percent Effect,30 µM,-7.197%
CN(C)S(=O)(=O)N1CCN(C(=O)OC(C)(C)C)CC12CCCCC2,Percent Effect,"30.3 µM, […]",5.768%
CC(C)(C)OC(=O)N1CCN(S(=O)(=O)CCCC#N)C2(CCCCC2)C1,Percent Effect,"30.3 µM, […]",52.1%
CC(C)(C)OC(=O)N1CCN(S(C)(=O)=O)C2(CCCCC2)C1,Percent Effect,"30.3 µM, […]",27.8%
CN1CCN(CC2(O)CCCN(S(=O)(=O)c3cn[nH]c3)CC2)CC1 (centres undefined),Percent Effect,"30.3 µM, […]",4.995%
